The list is not random: actives were taken first. Their share in the collection is about 2.3%.
TRPV1 potentiator – human TRPV1 potentiation. Q8NER1. TRPV1-expressing cells, Fluo-8 calcium influx, capsaicin EC20 potentiation. potentiation, % at 8.33 µM. 0.02% of 320,000 active. AID 540277; in the data active = potentiation above about 80%; inconclusive = between about 30% and that limit; note: 0% is about no effect
Target sequence (Q8NER1 whole entry, looked up): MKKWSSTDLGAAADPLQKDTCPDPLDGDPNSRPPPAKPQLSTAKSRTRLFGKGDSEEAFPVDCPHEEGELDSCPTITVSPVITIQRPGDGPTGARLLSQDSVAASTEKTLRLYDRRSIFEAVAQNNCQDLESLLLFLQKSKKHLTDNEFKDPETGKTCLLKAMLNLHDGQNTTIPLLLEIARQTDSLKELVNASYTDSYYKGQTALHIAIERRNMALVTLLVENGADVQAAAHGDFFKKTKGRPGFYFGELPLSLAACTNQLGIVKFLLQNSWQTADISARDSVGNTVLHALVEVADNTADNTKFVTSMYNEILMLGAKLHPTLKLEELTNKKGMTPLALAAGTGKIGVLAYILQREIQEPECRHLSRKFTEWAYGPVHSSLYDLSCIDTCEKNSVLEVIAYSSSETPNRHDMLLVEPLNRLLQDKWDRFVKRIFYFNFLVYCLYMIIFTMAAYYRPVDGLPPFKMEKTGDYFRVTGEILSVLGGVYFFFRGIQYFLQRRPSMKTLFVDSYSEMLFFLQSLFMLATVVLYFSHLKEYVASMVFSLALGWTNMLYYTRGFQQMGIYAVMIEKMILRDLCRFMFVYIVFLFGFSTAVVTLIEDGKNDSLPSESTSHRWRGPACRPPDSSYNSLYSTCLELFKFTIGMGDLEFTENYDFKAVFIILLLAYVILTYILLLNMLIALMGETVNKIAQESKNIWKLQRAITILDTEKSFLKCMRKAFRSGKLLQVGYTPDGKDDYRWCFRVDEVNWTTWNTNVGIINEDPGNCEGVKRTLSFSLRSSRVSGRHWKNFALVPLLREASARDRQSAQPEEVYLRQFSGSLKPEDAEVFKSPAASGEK
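Fluo-8 calcium influx in TRPV1-expressing cells, kinetic read (ex 480/em 520 nm). Compound added and read 3 min for agonist activity, followed by capsaicin at EC20 final and 2 min further read for enhancement.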
FUS yeast rescue – suppressors of FUS proteinopathy in yeast. S. cerevisiae FUS-expressing, growth rescue, OD600, 24 h. Potency, µM (series often up to 76.6 µM), most hits filed as activators. 0.24% of 390,000 active. AID 1347120;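 note: potency is the fitted concentration of half-maximal effect; plate controls were DMSO vehicle for no effect and reference control for full effect; nearly all actives have a fitted effect of over 55% in size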
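Absorbance at 600 nm, taken 24hr after compound addition, measured rescue of FUS-yeast growth at 30C. Induction used 2% galactose with seeding at OD 0.005. Controls: CP55940 from 92uM final, DMSO only.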
Giardia kill – Giardia lamblia killing; Giardia lamblia trophozoite viability; activity change, % at 7.66 µM, hits read low; 0.15% of 340,000 active; in the data active = activity change below about -80%; inconclusive = between about -30% and that limit;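 note: parasites exposed to compound for two days anaerobically before the ATP read; % is set by controls: 0 for no effect and ±100 for the full control effect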
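ATP-content bioluminescence gauges trophozoite survival. Cells (100/well) receive compound and incubate anaerobically for 48 hrs at 37 deg C; detection reagent follows for 15-30 min at room temperature.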
TRPV1 ag – agonists of human vanilloid receptor 1 (TRPV1); Q8NER1; TRPV1-expressing cells, Fluo-8 calcium influx, agonist mode; activation, % at 8.33 µM; 0.19% of 320,000 active; AID 540275; in the data active = activation above about 80%; inconclusive = between about 30% and that limit; note: 0% is about no effect
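Fluo-8 calcium influx in TRPV1-expressing cells, kinetic read (ex 480/em 520 nm). Compound added and read 3 min for agonist activity, followed by capsaicin at EC20 final and 2 min further read for enhancement.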
ELG1 DNA repair – blocks ELG1-dependent DNA repair in HEK293T cells; HEK293T ELG1-luciferase reporter, luminescence, 16 h; DNA damage induced by 5-fluorouridine; AID 504467; 2.3% of 330,000 active; Potency, µM (series often up to 46.1 µM), for inactives: top-dose activity change, negative = inhibition, actives largely listed as inhibitors; note: potency is the fitted concentration of half-maximal effect; % is set by controls: 0 for no effect and ±100 for the full control effect; nearly all actives have a fitted effect of over 55% in size
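Cells (2,000 per well) received 5-fluorouridine plus test compound or DMSO and were incubated 16 hr at 37 °C, 5% CO2. Luciferase activity was read by luminescence 30 min after ONE-Glo addition; signal suppression marked inhibition of damage-induced ELG1 function.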
* hit, by the source's call; i = inactive; ? = inconclusive; . = not tested or not shown. Unless noted, calls come from the whole dose curve; as a rule, active = well fitted curve in the direction sought with a large enough effect; inconclusive = small, poorly fitted or top-dose-only effect, or another doubt; inactive = no such curve, though single readings can be large; an effect the other way counts as inactive or inconclusive.

SMILES	TRPV1 potentiator	FUS yeast rescue	Giardia kill	TRPV1 ag	ELG1 DNA repair
COc1ccc2[nH]c3c(N4CC(C)OC(C)C4)ncnc3c2c1 (configuration not stated)	-20.3	i	-1.4	18.7	?
c1nc(N2CCN(Cc3ccc4c(c3)OCO4)CC2)c2[nH]cnc2n1	8.6	i	-20.5	2.5	?
Cc1ccc(-n2nnc(-c3nsc(NC(=O)c4ccccc4)n3)c2C)cc1	.	i	.	.	.
COc1cccc(C(=O)Nc2cccc(-c3nnc(-c4ccco4)o3)c2)c1	-2.7	i	-2.0	1.6	23.1µM*
O=C1S/C(=C\c2ccc(O)c([N+](=O)[O-])c2)C(=O)N1Cc1cccc([N+](=O)[O-])c1	-5.2	i	-81.5*	2.6	?
O=C1c2ccccc2NC(c2cn[nH]c2-c2ccc(Cl)cc2)N1O (configuration not stated)	4.8	25.1µM*	-5.9	-0.1	-3.8%
CCCCN(CCCC)c1nc(-c2ccccc2)nc2ccccc12	.	i	.	.	.
O=C(Nc1ccc2nc(-c3ccco3)c(-c3ccco3)nc2c1)N1CCN(c2ccccn2)CC1	12.7	.	-19.6	-5.4	11.6µM*
COc1ccc(CN2CCN(C(=O)c3ccc(S(=O)(=O)N4CCCCCC4)cc3)CC2)cc1	-8.6	i	-10.6	14.7	10.3µM*
CCN(CC)S(=O)(=O)c1ccc(Cl)c(NC(=O)COC(=O)c2c(C)noc2C)c1	9.2	i	-3.3	3.9	18.4µM*
Cc1nnc(NC(=O)C(=O)c2cc(C)n(-c3ccc(C)c(C)c3)c2C)s1	.	i	.	.	.
Cc1cccc(-c2cc(C(=O)NCc3ccccn3)c3ccccc3n2)c1	18.1	.	-17.0	5.2	16.4µM*
COc1ccc(-c2csc3ncnc(N4CCN(S(=O)(=O)c5ccc(C)cc5)CC4)c23)cc1	9.7	i	-11.6	3.3	20.6µM*
C=C(C(=O)c1ccccc1)C(CC(=O)c1ccccc1)c1ccccc1 (configuration not stated)	-7.4	i	-3.6	20.3	13µM*
CCOC(=O)N1CCN(C(=O)c2ccc3c(=O)n(Cc4ccccc4)c(=S)[nH]c3c2)CC1	.	i	-11.0	.	-12.7%
O=C(Cc1ccc(-n2c(=O)c3ccccc3n(Cc3ccccc3F)c2=O)cc1)NCC1CCCO1 (configuration not stated)	-5.8	.	32.7	-5.8	?
O=C(Nc1ccc(N2CCOCC2)cc1)c1cccc(S(=O)(=O)N2CCCCC2)c1	9.3	i	18.5	-4.9	16.4µM*
COc1ccc(-n2c(C)cc(C(=O)COc3ccc(C)nc3[N+](=O)[O-])c2C)cc1	10.6	.	-80.8*	6.6	18.0%
O=C(O)c1ccc(COc2ccc3ccccc3c2/C=C2/NC(=O)N(c3ccccc3)C2=O)cc1	10.6	35.5µM*	-12.6	-17.1	?
CCOC(=O)c1cccc(-n2c(-c3ccc(OC)cc3)nc3nc4ccccc4nc32)c1	6.4	.	.	2.1	10.3µM*
O=C(c1noc2c1CCCC2)N1CCN(c2ccccc2)CC1	-5.8	i	10.4	?	10.3%
N#CC1=C(N)C(C#N)(C#N)C(c2cccnc2)C2CC(c3ccccc3)CC=C12 (configuration not stated)	0.9	i	0.3	8.4	?
Cc1ccc(CNC(=O)c2cc3cc(C)ccc3n2C)cc1	.	i	.	.	.
Cc1ccc(Cl)cc1-n1nnc(-c2nc(-c3ccc4c(c3)OCO4)no2)c1C	.	i	.	.	.
Cc1ccc2cc(CCNC(=O)c3cccc([N+](=O)[O-])c3)c(=O)[nH]c2c1	3.0	i	-7.3	0.7	?
SMILES	TRPV1 potentiator	FUS yeast rescue	Giardia kill	TRPV1 ag	ELG1 DNA repair
Cc1ccc(CN(Cc2cccn2-c2nnc(N3CCCC3=O)s2)C(=O)Nc2ccccc2Cl)cc1	.	35.5µM*	.	.	.
CS(=O)(=O)N1CCN(c2ccc(NC(=O)c3cc4ccccc4o3)cc2)CC1	11.1	i	-25.1	-0.8	?
Cc1ccccc1N1CCN(CC(=O)Nc2ccccc2C(=O)NC2CC2)CC1	-22.6	i	-10.5	?	20.6µM*
CC(=O)N/C(=C\c1ccccc1)C(=O)OCc1ccccc1	-21.1	i	13.1	0.1	15.6%
CCc1ccc(NC(=O)CN2C(=O)C3(SCC(=O)N3c3ccccc3)c3ccccc32)cc1 (configuration not stated)	.	i	.	.	.
CS(=O)(=O)N1CCN(c2ccc(NC(=O)c3ccc([N+](=O)[O-])o3)cc2)CC1	-1.3	?	-81.2*	1.7	?
CCc1nc2sc3ccccc3c(=O)c2c(=O)n1Cc1ccco1	2.0	31.6µM*	3.1	1.1	?
COc1ccccc1NC(=O)Cn1ccn(-c2cc(C)cc(C)c2)c(=O)c1=O	.	i	.	.	.
c1cc(N2CCCC2)ccc1C(c1nnnn1C1CCCCC1)N1CCOCC1 (configuration not stated)	-9.1	39.8µM*	1.7	16.5	1.2%
CC(=O)N1c2ccc(S(=O)(=O)NCCC(=O)Nc3ccc(Br)c(C)c3)cc2CC1C (configuration not stated)	.	i	.	.	.
CCN(CC)c1ccc2nc3ccccc3[n+](CC)c2c1	-0.6	?	-18.6	-0.3	3.66µM*
C=CCC[C@@H](Cc1ccc(F)cc1)C(=O)OC[C@@H](Cc1c[nH]c2ccccc12)NC(=O)[C@@H](CC=C)CC(=O)NCCO	.	?	-13.0	.	?
Cc1ccc(C2=NCCn3nc4cc(C(F)(F)F)ccc4c32)cc1	-11.2	i	7.1	?	?
CC(C)(C)c1ccc(C(=O)N2CCCCC2CCN2CCCCC2)cc1 (configuration not stated)	.	i	.	.	.
Cc1nc(NCCc2ccccc2)c2oc3ccccc3c2n1	-9.0	i	-17.6	81.6*	?
CCN(CC)S(=O)(=O)c1ccc(Cl)c(NC(=O)COC(=O)c2cccn2C)c1	10.6	i	-14.9	0.9	14.6µM*
Cc1ccc(NC(=O)Cn2nnc(-c3nc(-c4ccc(Cl)cc4)no3)c2N)cc1C	.	i	.	.	.
COc1ccc(-c2csc3ncnc(N4CCN(S(=O)(=O)c5ccc(Cl)s5)CC4)c23)cc1	4.5	i	-2.2	-6.4	8.2µM*
CCCNC(=O)OC[C@H]1O[C@H](CCO/N=C/C[C@@H]2C=C[C@H](OC(C)=O)[C@@H](COC(C)=O)O2)C=C[C@@H]1Oc1ccc(OC)cc1	3.2	.	.	2.1	?
COc1cccc(CN2C(=O)c3ccccc3Sc3ccc(C(=O)OCc4ccco4)cc32)c1	.	i	.	.	.
COc1ccc(N2CCCC2)c(NC(=O)c2ccc([N+](=O)[O-])o2)c1	4.3	i	-85.9*	0.2	5.1%
CCn1c(C)nc2cc(S(=O)(=O)N3CCCCC3)ccc21	-3.8	i	11.0	0.7	18.4µM*
COCCN1C(=O)/C(=C/c2ccc(Oc3ccc([N+](=O)[O-])cn3)c(OC)c2)SC1=Nc1ccccc1	-0.5	i	-13.9	0.5	2.59µM*
CC(=O)c1c(C)[nH]c(C(=O)Nc2nc(-c3ccc(-c4ccccc4)cc3)cs2)c1C	8.0	.	-10.6	1.0	20.6µM*

Screens as filed in PubChem.
